Results: PubChem BioAssay (Tox21)
Unmarked numbers belong to inactive results. Inconclusive results are not listed. Entries that show only a call come without a potency. Active and inactive are the calls of the source. Unless noted, calls come from the whole dose curve.

Assays:
[1] = Nuclear factor erythroid 2-related factor 2/antioxidant responsive element (Nrf2/ARE) small molecule agonists: qHTS cell viability counter screen in human keratinocytes (AID 1919968; active = well fitted cell-killing curve with a large enough effect in the repeat runs; note: nearly all actives have a fitted effect of over 55% in size)
In short: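 CellTiter-Fluor fluorescence, read 1 h after reagent, gave viability in the same wells as the ARE-luciferase assay. KeratinoSens cells (1,500/well) had 23 h compound exposure at 37 C/5% CO2 following 5 h plating.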

[2] = Nuclear factor erythroid 2-related factor 2/antioxidant responsive element (Nrf2/ARE) small molecule agonists: luciferase reporter gene qHTS assay in human keratinocytes (AID 1919969); note: nearly all actives have a fitted effect of over 35% in size
[3] = G protein-coupled receptor (GPCR) small molecule agonists, calcium flux assay: HEK293 wild type cell line counter screen (AID 1920065)
In short: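 Calcium flux counter screen: compound added in agonist mode at 15 concentrations in triplicate to dye-loaded parental HEK293 cells. Fluorescence (480/540) read kinetically for 3 min; ATP served as positive control.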

[4] = p53 small molecule agonists, cell-based qHTS assay with human liver microsomes (AID 1963577); note: potency is the fitted concentration of half-maximal effect
In short: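 p53RE-bla cells, 4,000/well, compound added after 5 h, with human liver microsomes 0.5 mg/mL and NADPH 0.5 mg/mL final; 16 h at 37 C, then LiveBLAzer 2 h RT, fluorescence.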

[5] = p53 small molecule agonists, cell-based qHTS assay with rat liver microsomes (AID 1963578)
In short: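 p53RE-bla cells, 4,000/well, pre-incubated 5 h, then given compounds plus rat liver microsomes (0.5 mg/mL final) and NADPH (0.5 mg/mL final). Incubation 16 h at 37 C; beta-lactamase reporter read by LiveBLAzer fluorescence after 2 h at room temperature.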

[6] = p53 small molecule agonists, cell-based qHTS assay with human liver microsomes: qHTS cell viability counter screen (AID 1963579); note: nearly all actives have a fitted effect of over 45% in size
In short: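 p53RE-bla cells, 4,000/well, dosed 5 hours after plating, with human liver microsomes (0.5 mg/mL final) plus NADPH (0.5 mg/mL final), 16 hours at 37 C. Viability read as CellTiter-Glo luminescence after 30 min at room temperature.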

[7] = p53 small molecule agonists, cell-based qHTS assay with rat liver microsomes: qHTS cell viability counter screen (AID 1963580); note: nearly all actives have a fitted effect of over 45% in size
In short: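 Rat liver microsome (0.5 mg/mL final) and NADPH (0.5 mg/mL final) co-incubation with compounds for 16 h at 37 C on HCT-116 p53RE-bla cells; cytotoxicity taken from intracellular ATP luminescence.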

[8] = p53 small molecule agonists, cell-based qHTS assay: qHTS cell viability counter screen (AID 1963581); note: nearly all actives have a fitted effect of over 45% in size
In short: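 Counter screen read by CellTiter-Glo luminescence (ATP content, 30 min at room temperature), run in the same wells as the beta-lactamase reporter read. HCT-116 p53RE-bla cells saw compounds for 16 h at 37 C.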

[9] = p53 small molecule agonists, cell-based qHTS assay (AID 1963582; active = well fitted activation curve with a large enough effect in the signal ratio in the repeat runs, not every such curve was filed as active; the % refers to the signal ratio)
In short: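 Read-out is beta-lactamase FRET fluorescence after 2 h at room temperature with LiveBLAzer B/G substrate. p53 response element-bla cells were treated 16 h at 37 C with compounds in DMSO, added 5 h after seeding.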

[10] = biological target: 5-hydroxytryptamine receptor 2A (Homo sapiens) (UniProt P28223); experiment: 5-hydroxytryptamine receptor 2A (HTR2A) small molecule antagonists, cell-based qHTS assay (AID 1963586); note: nearly all actives have a fitted effect of over 45% in size
In short: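 CHO cells stably expressing human HTR2A were plated for 18 h at 37 C, then loaded with calcium dye for 1 h. Compounds were preincubated 5 min at room temperature before DOI (4 nM solution) was added. Kinetic fluorescence was read for 3 min.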

[11] = biological target: 5-hydroxytryptamine receptor 2A (Homo sapiens) (UniProt P28223); experiment: 5-hydroxytryptamine receptor 2A (HTR2A) small molecule agonists, cell-based qHTS assay (AID 1963587); note: nearly all actives have a fitted effect of over 30% in size
In short: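 Kinetic calcium-flux fluorescence (2 min, 1 sec intervals) after compound addition in agonist mode. HTR2A-CHO cells were cultured 18 h, then dye-loaded 1 h at 37 C.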

[12] = biological target: Muscarinic acetylcholine receptor M1 (Homo sapiens) (UniProt P11229); experiment: Cholinergic receptor muscarinic 1 (CHRM1) small molecule antagonists, cell-based qHTS assay (AID 1963588); note: nearly all actives have a fitted effect of over 40% in size
In short: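 Compounds were tested at 15 concentrations in three independent runs. Dye-loaded CHRM1-CHO cells were exposed 5 min at room temperature before stimulation by acetylcholine added at 50nM. Intracellular calcium was read kinetically on FDSS for 3 min.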

[13] = biological target: Muscarinic acetylcholine receptor M1 (Homo sapiens) (UniProt P11229); experiment: Cholinergic receptor muscarinic 1 (CHRM1) small molecule agonists, cell-based qHTS assay (AID 1963589); note: nearly all actives have a fitted effect of over 35% in size
In short: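 Agonist-mode calcium-flux screen: compounds at 15 concentrations, three independent runs, were pin-transferred onto dye-loaded human CHRM1-CHO cells. Fluorescence was then recorded kinetically every second over minutes.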

[14] = cAMP Responsive Elements (CRE) small molecule agonists, cell-based qHTS assay (AID 1963590)
In short: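 Agonist mode: compound added to CRE-bla HEK 293T cells (2,000/well, 18 h after plating) for 3 h at 37 C/5% CO2. Reporter activity detected via FRET beta-lactamase substrate, 2 h room-temperature loading.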

[15] = cAMP Responsive Elements (CRE) small molecule antagonists, cell-based qHTS assay (AID 1963591; active = well fitted inhibition curve with a large enough effect in the signal ratio in the repeat runs, not every such curve was filed as active; the % refers to the signal ratio)
In short: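 Antagonist mode: compounds are added alongside the adenylyl cyclase activator NKH477 (0.25 uM final) to CRE-bla HEK293T cells for 3 h. LiveBLAzer FRET substrate, 2 h at room temperature, reports bla expression.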

[16] = biological target: Beta-2 adrenergic receptor (Homo sapiens) (UniProt P07550); experiment: Adrenergic beta2 receptor (ADRB2) small molecule antagonists, cell-based qHTS assay (AID 1963592); note: series mostly up to about 92 µM; nearly all actives have a fitted effect of over 50% in size
In short: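 Assay format: CHO-ADRB2 cells, 18-20hr seeding at 37C/5% CO2, then compound plus 1nM isoproterenol agonist mix for 0.5hr RT. Homogeneous time-resolved fluorescence cAMP detection after 1hr, expressed as 665/615 nm ratio.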

[17] = biological target: D(2) dopamine receptor (Homo sapiens) (UniProt P14416); experiment: Dopamine D2 receptor (DRD2) small molecule agonists, cell-based qHTS assay (AID 1963594); note: nearly all actives have a fitted effect of over 35% in size
In short: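 cAMP accumulation in DRD2-HEK293 cells measured by HTRF after 1 h detection; compounds added 10 min before NKH477 (200nM […]) forskolin-analogue stimulation, 30 min at room temperature, with Ro20-1724 present at 0.1 mM final.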

[18] = biological target: D(2) dopamine receptor (Homo sapiens) (UniProt P14416); experiment: Dopamine D2 receptor (DRD2) small molecule antagonists, cell-based qHTS assay (AID 1963595; active = well fitted inhibition curve with a large enough effect in the signal ratio in the repeat runs, with a control signal flat; the % refers to the signal ratio)
In short: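 HEK293 cells stably expressing DRD2, preincubated with 0.1 mM Ro20-1724 and compounds 10 min, were stimulated with 200 nM NKH477 plus 12 nM quinpirole for 30 min at room temperature; cAMP measured by HTRF (665/620 nm).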

[19] = biological target: Gonadotropin-releasing hormone receptor (Homo sapiens) (UniProt P30968); experiment: Human gonadotropin-releasing hormone receptor (GnRHR) small molecule agonists, calcium flux assay in GnRHR-HEK293 cells (AID 1920063); note: nearly all actives have a fitted effect of over 35% in size
In short: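 Agonist mode: compounds at 15 concentrations, in triplicate, went onto calcium dye-loaded GnRHR-HEK293 cells. Intracellular calcium was then followed as 480/540 nm fluorescence at 1 s intervals over 3 min.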

[20] = biological target: Beta-2 adrenergic receptor (Homo sapiens) (UniProt P07550); experiment: Adrenergic beta2 receptor (ADRB2) small molecule agonists, cell-based qHTS assay (AID 1963593);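 note: CHO cells stably overexpressing human ADRB2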
In short: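 CHO cells stably over-expressing ADRB2 were plated overnight at 37C, then dosed with compounds plus a stimulation mix containing 100uM IBMX and 25uM Ro-20-1724 for 0.5hr at room temperature. cAMP was measured by HTRF competition, 1hr.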

Sequence of D(2) dopamine receptor (Homo sapiens) (P14416 whole entry, looked up): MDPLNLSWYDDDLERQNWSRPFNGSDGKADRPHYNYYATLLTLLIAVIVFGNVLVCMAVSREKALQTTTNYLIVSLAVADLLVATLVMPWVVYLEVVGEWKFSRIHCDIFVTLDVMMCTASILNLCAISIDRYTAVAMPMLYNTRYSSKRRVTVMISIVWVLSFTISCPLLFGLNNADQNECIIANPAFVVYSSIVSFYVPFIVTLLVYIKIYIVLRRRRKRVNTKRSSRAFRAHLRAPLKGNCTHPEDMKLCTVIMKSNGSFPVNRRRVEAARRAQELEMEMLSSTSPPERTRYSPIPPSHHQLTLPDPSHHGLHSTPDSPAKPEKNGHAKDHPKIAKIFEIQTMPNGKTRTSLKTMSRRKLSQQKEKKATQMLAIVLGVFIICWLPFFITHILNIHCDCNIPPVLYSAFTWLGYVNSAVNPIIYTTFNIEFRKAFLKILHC
Sequence of Gonadotropin-releasing hormone receptor (Homo sapiens) (P30968 whole entry, looked up): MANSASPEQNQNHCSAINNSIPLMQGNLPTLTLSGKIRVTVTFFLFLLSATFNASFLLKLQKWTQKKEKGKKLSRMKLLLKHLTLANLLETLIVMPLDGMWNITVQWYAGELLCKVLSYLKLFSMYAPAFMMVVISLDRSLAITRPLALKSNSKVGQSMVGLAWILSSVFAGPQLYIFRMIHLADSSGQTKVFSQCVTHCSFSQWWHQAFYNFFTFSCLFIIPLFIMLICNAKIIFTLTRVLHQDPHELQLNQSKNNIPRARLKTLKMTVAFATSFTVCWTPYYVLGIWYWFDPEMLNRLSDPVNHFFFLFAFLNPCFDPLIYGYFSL
Sequence of 5-hydroxytryptamine receptor 2A (Homo sapiens) (P28223 whole entry, looked up): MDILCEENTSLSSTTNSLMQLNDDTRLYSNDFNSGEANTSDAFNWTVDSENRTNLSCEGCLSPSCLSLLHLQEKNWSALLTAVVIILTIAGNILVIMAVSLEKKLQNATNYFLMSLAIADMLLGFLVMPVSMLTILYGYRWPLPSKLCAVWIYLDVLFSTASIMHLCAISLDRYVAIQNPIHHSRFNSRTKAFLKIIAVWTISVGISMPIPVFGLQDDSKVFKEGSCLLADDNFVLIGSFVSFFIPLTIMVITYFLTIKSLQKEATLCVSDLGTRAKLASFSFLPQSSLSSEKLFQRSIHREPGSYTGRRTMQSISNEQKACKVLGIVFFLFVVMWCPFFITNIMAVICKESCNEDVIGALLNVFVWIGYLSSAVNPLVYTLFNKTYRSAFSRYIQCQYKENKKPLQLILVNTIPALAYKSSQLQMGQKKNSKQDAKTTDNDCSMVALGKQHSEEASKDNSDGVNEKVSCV
Sequence of Beta-2 adrenergic receptor (Homo sapiens) (P07550 whole entry, looked up): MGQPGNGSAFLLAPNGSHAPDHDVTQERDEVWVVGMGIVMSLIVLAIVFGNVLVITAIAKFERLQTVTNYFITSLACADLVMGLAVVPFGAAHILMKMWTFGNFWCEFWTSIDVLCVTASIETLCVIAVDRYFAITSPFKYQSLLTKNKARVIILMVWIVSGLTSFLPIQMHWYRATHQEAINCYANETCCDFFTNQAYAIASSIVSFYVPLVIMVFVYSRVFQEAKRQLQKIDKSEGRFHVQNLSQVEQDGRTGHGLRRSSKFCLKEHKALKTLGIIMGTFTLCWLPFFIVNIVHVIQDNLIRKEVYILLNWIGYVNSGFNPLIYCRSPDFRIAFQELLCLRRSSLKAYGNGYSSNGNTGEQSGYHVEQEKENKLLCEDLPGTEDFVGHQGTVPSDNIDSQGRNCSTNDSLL
Sequence of Muscarinic acetylcholine receptor M1 (Homo sapiens) (P11229 whole entry, looked up): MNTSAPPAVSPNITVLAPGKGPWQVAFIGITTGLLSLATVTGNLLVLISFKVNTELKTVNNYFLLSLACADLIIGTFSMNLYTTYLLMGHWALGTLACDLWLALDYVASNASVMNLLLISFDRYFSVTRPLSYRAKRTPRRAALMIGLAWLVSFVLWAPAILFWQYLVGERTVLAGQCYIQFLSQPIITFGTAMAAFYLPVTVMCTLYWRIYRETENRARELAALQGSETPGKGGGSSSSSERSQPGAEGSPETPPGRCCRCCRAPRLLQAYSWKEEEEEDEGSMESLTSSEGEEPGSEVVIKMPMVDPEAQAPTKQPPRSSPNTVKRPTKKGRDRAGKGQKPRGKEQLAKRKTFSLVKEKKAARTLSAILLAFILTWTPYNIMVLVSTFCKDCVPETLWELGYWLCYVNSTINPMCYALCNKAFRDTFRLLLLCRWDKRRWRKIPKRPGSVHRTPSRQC

SMILES	Potency [1]	Potency [2]	outcome [3]	Potency [4]	Potency [5]	Potency [6]	Potency [7]	Potency [8]	Potency [9]	Potency [10]	Potency [11]	Potency [12]	Potency [13]	Potency [14]	Potency [15]	Potency [16]	Potency [17]	Potency [18]	Potency [19]	Potency [20]
CNC(=O)N(c1ccccc1)c1ccccc1	inactive	inactive	inactive	inactive	inactive	inactive	inactive	inactive	inactive	inactive	inactive	inactive	inactive	inactive	inactive	inactive	inactive	inactive	–	–
OCCCc1cccnc1	inactive	inactive	inactive	–	inactive	inactive	inactive	–	inactive	inactive	inactive	inactive	inactive	inactive	inactive	inactive	inactive	inactive	inactive	–
O=C(O)c1cccc(Oc2ccccc2)c1	inactive	inactive	–	inactive	inactive	inactive	–	–	inactive	inactive	inactive	inactive	inactive	–	–	inactive	inactive	inactive	inactive	inactive
CC1c2ccccc2CN1NC(=O)c1ccc(Cl)c(S(N)(=O)=O)c1 (configuration not stated)	inactive	inactive	–	–	inactive	inactive	inactive	inactive	inactive	inactive	inactive	inactive	inactive	inactive	inactive	inactive	inactive	inactive	inactive	–
O=C(O)c1cccc(N(Cc2cccnc2)c2ccc(OC(F)F)c(OC(F)F)c2)c1	inactive	inactive	–	inactive	inactive	inactive	inactive	inactive	–	inactive	inactive	inactive	inactive	–	–	inactive	inactive	inactive	inactive	inactive
CN1CC(=O)N/C1=N/C(=O)Nc1cccc(Cl)c1	inactive	inactive	inactive	inactive	inactive	inactive	inactive	–	inactive	inactive	inactive	inactive	inactive	inactive	–	inactive	inactive	inactive	–	inactive
BrC(Br)C(Br)Br	inactive	inactive	inactive	inactive	inactive	inactive	inactive	–	inactive	inactive	inactive	inactive	inactive	inactive	inactive	inactive	inactive	inactive	–	–
N[C@H]1CN(c2c(F)cc3c(=O)c(C(=O)O)cn(C4C[C@H]4F)c3c2Cl)CC12CC2 (some centres not stated)	inactive	inactive	inactive	inactive	inactive	inactive	inactive	–	–	inactive	inactive	inactive	–	–	–	–	inactive	inactive	–	–
Oc1cccc(O)c1O	inactive	inactive	inactive	inactive	inactive	inactive	inactive	inactive	inactive	–	–	–	–	inactive	inactive	inactive	inactive	inactive	–	–
CC(C)(O)CCC(C)(C)O	inactive	inactive	inactive	inactive	inactive	inactive	inactive	–	inactive	inactive	inactive	inactive	–	inactive	inactive	inactive	inactive	inactive	–	–
CCC(C(=O)O)c1ccc(N2Cc3ccccc3C2=O)cc1 (configuration not stated)	inactive	inactive	inactive	inactive	inactive	inactive	inactive	inactive	–	inactive	inactive	inactive	inactive	–	–	–	inactive	inactive	–	inactive
COc1c(C)c2c(c(O)c1C/C=C(\C)CCC(=O)OCCN1CCOCC1)C(=O)OC2	inactive	inactive	inactive	inactive	inactive	inactive	inactive	inactive	–	–	–	–	–	–	–	inactive	inactive	inactive	–	inactive
O=CNNC=O	inactive	inactive	inactive	inactive	inactive	inactive	inactive	–	inactive	inactive	inactive	inactive	inactive	inactive	inactive	inactive	inactive	–	–	–
Clc1ccc2n[nH]nc2c1	inactive	inactive	inactive	28.9 µM (active)	inactive	inactive	inactive	inactive	–	–	inactive	–	inactive	inactive	–	inactive	inactive	inactive	–	inactive
COc1ccccc1OC(=O)Oc1ccccc1OC	inactive	inactive	inactive	inactive	inactive	inactive	inactive	–	inactive	–	inactive	inactive	–	inactive	–	inactive	inactive	inactive	–	inactive
